Test results from PubChem BioAssay (NCI).
About 79,000 compounds went through this panel and 15% of them were active in at least one assay; those are over-represented in the sample as a whole. A number with no mark means an inactive call. No stated cut-off is given here; in the data, active means growth inhibition above about 70%; inactive means the rest.

Assay: NCI Yeast Anticancer Drug Screen. Data for the rad50 strain (AID 155);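 further: 0% = growth of vehicle-only cultures of the same strain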
Conditions: S. cerevisiae rad50 strain growth inhibition; at 50.0 µM; hits give high values
How it was run: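 Vehicle-treated cultures provide the reference for the growth inhibition reported for compound-exposed, repair-deficient yeast.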

Row | SMILES | growth inhibition
1 | COc1ccc2c(c1)Sc1c(Cl)c3c(c(Cl)c1=N2)Sc1cc(OC)ccc1N=3 | 19.5%
2 | COc1nc(NC2OC(COC(C)=O)C(OC(C)=O)C(OC(C)=O)C2OC(C)=O)c(C(=O)CCl)c(=O)[nH]1 (centres undefined) | 3.75%
3 | O=C(O)C(Cc1ccc2c(c1)CCC2)(Cc1ccc2c(c1)CCC2)C(=O)O | 26.9%
4 | Clc1cccc(Cl)c1C1SCc2nc3ncccc3n21 (centres undefined) | 14.1%
5 | COc1cccc(C2N(Cc3ccccc3OC)CCCN2Cc2ccccc2OC)c1 | 8.15%
6 | O=C(O)CC1CC2CC(=O)C1C2 (centres undefined) | -28.1%
7 | CSCCCCCSC | 0.6%
8 | CCOC(=O)C1=C(C)NC(=O)NC1c1ccc(N(C)C)cc1 (centres undefined) | 22.8%
9 | CCc1cccc(CC)c1N=Cc1ccccc1O | 32.8%
10 | NC(=O)c1cc(Cl)ccc1O | 14.5%
11 | c1ccc(CCc2cccnc2)nc1 | 26%
12 | Nc1c2cc3c(cc2c[n+]2ccc4ccccc4c12)OCO3 | 38.9%
13 | O=C1CCCC/C1=C1/SC(=Nc2ccccc2)C(=Nc2ccccc2)N1c1ccccc1 | 21.2%
14 | CCCOc1ccc(OCC(=O)c2ccccc2)cc1 | -23.9%
15 | CCCCOC(=O)NC(=O)c1cc2cc(I)cc(I)c2oc1=O | 3.45%
16 | N#CCCCCBr | 12.4%
17 | O=C1OC(=O)c2c1ccc1ccccc21 | -6%
18 | CCOC(=O)C[n+]1ccc(C(=O)OCC)cc1 | -7.1%
19 | C=C1OC(=O)C(N)=C1C(C)=O | -2.65%
